Columns and labels:
[1] = test system: Botulinum neurotoxin type F light chain protease (Clostridium botulinum); test: Clostridium botulinum type F light chain protease inhibitors, microsphere substrate cleavage, validation (AID 588459); settings: multiplex microsphere protease substrate cleavage assay, flow cytometry; at 10 µM; stronger effect = higher value
[2] = biological target: Botulinum neurotoxin type A (Clostridium botulinum) (UniProt P0DPI0); test: BoNT/A light chain protease inhibitors, biochemical, multiplex microsphere flow cytometry, validation set (AID 588460); settings: at 10 µM, stronger effect = higher value
[3] = biological target: Lethal factor (Bacillus anthracis) (UniProt P15917); test: Bacillus anthracis lethal factor inhibition, microsphere flow cytometry protease assay, validation at 10 µM (AID 588461); settings: multiplex microsphere protease cleavage assay, stronger effect = higher value

Measured: inhibition

Chain of Lethal factor (Bacillus anthracis) (P15917 whole entry, looked up): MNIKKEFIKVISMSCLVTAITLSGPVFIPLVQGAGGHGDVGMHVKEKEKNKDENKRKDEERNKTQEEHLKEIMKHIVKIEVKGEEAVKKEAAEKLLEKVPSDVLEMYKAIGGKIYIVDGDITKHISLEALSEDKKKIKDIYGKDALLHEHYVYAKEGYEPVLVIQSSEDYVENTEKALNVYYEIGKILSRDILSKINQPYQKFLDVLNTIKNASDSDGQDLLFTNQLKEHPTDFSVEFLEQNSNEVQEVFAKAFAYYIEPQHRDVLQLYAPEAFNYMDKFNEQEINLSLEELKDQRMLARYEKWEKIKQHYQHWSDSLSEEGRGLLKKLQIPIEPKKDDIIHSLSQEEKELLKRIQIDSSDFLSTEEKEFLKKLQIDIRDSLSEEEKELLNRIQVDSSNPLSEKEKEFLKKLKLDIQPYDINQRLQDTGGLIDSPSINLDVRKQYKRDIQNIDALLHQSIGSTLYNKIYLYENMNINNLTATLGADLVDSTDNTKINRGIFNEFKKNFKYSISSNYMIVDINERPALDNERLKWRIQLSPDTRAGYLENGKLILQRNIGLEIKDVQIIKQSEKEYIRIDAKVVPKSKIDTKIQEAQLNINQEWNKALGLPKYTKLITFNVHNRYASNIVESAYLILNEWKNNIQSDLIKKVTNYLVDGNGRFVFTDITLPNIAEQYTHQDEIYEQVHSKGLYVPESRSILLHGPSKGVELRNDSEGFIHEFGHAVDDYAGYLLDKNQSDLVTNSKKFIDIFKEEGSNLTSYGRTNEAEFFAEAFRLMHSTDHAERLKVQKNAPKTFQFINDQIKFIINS
Chain of Botulinum neurotoxin type A (Clostridium botulinum) (P0DPI0 whole entry, looked up): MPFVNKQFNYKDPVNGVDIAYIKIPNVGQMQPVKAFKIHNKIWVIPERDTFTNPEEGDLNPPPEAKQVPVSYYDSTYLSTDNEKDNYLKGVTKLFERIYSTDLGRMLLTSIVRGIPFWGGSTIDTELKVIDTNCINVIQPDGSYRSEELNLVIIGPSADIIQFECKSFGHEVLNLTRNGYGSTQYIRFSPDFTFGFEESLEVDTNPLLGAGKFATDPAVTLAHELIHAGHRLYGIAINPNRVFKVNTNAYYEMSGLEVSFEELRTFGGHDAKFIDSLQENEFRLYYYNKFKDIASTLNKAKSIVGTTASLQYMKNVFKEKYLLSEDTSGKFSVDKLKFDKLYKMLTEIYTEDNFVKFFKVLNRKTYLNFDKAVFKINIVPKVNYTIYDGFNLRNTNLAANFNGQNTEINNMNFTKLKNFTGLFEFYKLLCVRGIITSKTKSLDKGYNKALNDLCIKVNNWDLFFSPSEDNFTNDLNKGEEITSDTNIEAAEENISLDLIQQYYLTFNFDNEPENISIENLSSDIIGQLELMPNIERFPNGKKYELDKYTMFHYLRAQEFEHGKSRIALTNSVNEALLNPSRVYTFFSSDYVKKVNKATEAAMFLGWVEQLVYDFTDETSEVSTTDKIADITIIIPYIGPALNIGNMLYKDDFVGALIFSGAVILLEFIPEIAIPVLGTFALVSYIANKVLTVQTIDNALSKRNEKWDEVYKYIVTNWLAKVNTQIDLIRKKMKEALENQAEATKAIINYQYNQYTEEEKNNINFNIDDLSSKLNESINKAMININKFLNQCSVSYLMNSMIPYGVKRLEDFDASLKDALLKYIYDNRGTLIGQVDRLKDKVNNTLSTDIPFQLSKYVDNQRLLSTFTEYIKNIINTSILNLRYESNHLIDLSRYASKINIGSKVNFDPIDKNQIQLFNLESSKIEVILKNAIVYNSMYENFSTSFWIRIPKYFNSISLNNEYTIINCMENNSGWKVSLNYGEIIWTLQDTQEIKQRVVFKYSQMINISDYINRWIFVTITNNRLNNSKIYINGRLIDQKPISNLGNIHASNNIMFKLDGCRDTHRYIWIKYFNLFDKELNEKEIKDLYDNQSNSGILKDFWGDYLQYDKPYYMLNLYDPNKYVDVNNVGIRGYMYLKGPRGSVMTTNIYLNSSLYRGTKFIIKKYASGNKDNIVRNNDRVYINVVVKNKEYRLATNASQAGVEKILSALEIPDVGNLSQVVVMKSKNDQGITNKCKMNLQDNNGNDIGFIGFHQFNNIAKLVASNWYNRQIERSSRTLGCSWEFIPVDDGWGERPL

CC(C)N(Cc1nccn1C)C(=O)CC1C(=O)NCCN1Cc1ccccc1C(F)(F)F (centres undefined)
inactive: [1] -1.2% | [2] -0.8% | [3] 0.4%

NCCOc1ccccc1OCCN
inactive: [1] 1.6% | [2] -0.4% | [3] -4.4%

CC(=O)Nc1ccccc1O
inactive: [1] 1.5% | [2] -1.1% | [3] -1.7%

COc1ccc(C(=O)Nc2ccccc2C(=O)NCCCn2ccnc2)cc1
inactive: [1] -3.6% | [2] -1.8% | [3] -3.7%

O=c1nc2sc3ccccc3n2c(=O)n1-c1ccc(Cl)cc1
inactive: [1] 0.3% | [2] -1.6% | [3] -7.9%

Cc1ccc(OCCSc2ncccn2)c(C)c1
inactive: [1] 3.4% | [2] 0.6% | [3] 1.7%

CCc1cc2c(C)cc(=O)oc2cc1OC(=O)C1CCCN1C(=O)OC(C)(C)C (centres undefined)
inactive: [1] 0.1% | [2] -1.6% | [3] -1.1%

Nc1cnn(C2OC(CO)C(O)C2O)c(=O)n1 (centres undefined)
inactive: [1] 0.5% | [2] 0% | [3] -3.7%

Cc1c(OCC(=O)NC(Cc2c[nH]c3ccc(O)cc23)C(=O)O)ccc2c3c(c(=O)oc12)CCC3 (centres undefined)
inactive: [1] 3.2% | [2] -1.1% | [3] 3.7%

CN(CCO)CC(O)Cn1cnc2c1c(=O)n(C)c(=O)n2C (centres undefined) (tested in a mixture with another compound)
inactive: [1] -0.4% | [2] 1.1% | [3] -3.6%

C[C@]12C=CC(=O)C=C1CCC1C3CC[C@](O)(C(=O)CO)[C@@]3(C)CC3OC312 (some centres undefined)
inactive: [1] -1.8% | [2] -2.7% | [3] -7.3%

CC(=O)c1c(N)nc2n(c1=O)CCCCC2
inactive: [1] -2.9% | [2] -1% | [3] -2.9%

O=C(Cc1c[nH]c2ccccc12)OCCOC(=O)Cc1c[nH]c2ccccc12
inactive: [1] 0.9% | [2] -0.1% | [3] -5.9%

Cc1ccc(CN2CCN(CCCc3ccccc3)CC2CCO)cc1 (centres undefined)
inactive: [1] 0.2% | [2] -0.2% | [3] -3.4%

CC1(C)O[C@@H]2C[C@H]3[C@@H]4C[C@H](F)C5=CC(=O)CC[C@]5(C)[C@H]4[C@@H](O)C[C@]3(C)[C@]2(C(=O)CO)O1
inactive: [1] 1.1% | [2] -0.8% | [3] 10.7%

CC(C)CCOCC(=O)Nc1cccc(C(=O)O)c1
inactive: [1] 2.9% | [2] 0% | [3] -0.3%

O=C(O)c1cccnc1
inactive: [1] 1.8% | [2] 2% | [3] 2.5%

CCCn1c(=O)c2[nH]c(C3CCCC3)nc2n(CCC)c1=O
inactive: [1] 4.7% | [2] 0.8% | [3] -1.9%

C#C[C@]1(O)CC[C@H]2[C@@H]3CCc4cc(OC5CCCC5)ccc4[C@H]3CC[C@@]21C
inactive: [1] -0.9% | [2] 0.8% | [3] 0.5%

COc1ccc(C(=O)NCc2cccnc2)cc1
inactive: [1] -1.8% | [2] 0% | [3] -4.9%

Cc1ccc(N2CCN(C(=S)c3ccc(-c4cccc([N+](=O)[O-])c4)o3)CC2)cc1
inactive: [1] -0.6% | [2] -1.4% | [3] -5.3%

CC12CCC(C(=O)N3CCc4ccccc43)(CC1=O)C2(C)C (centres undefined)
inactive: [1] 0.6% | [2] -0.7% | [3] -0.2%

Cc1cc(Cl)cc2c1NC(=O)[C@]21[C@@H]2C(=O)N(Cc3ccccc3)C(=O)[C@@H]2[C@@H]2CCCN21
inactive: [1] 2.1% | [2] 1.7% | [3] 2.3%

N/C(=N\OS(=O)(=O)c1ccc2ccccc2c1)c1cccnc1
inactive: [1] -1.4% | [2] -0.9% | [3] 0.2%

C[C@@H]1C[C@H]2[C@@H]3CCC4=CC(=O)C=C[C@]4(C)[C@@]3(F)[C@@H](O)C[C@]2(C)[C@@]1(O)C(=O)COP(=O)(O)O
inactive: [1] 2.6% | [2] 0.2% | [3] 0.9%

CN(C)CCC(c1ccccc1)c1ccccn1 (centres undefined)
inactive: [1] -2.8% | [2] -0.2% | [3] 2.6%

CN(Cc1ccccc1)CC(O)COc1ccc(CNCc2cccnc2)cc1 (centres undefined)
inactive: [1] -3.8% | [2] 0.2% | [3] -5.3%

COc1ccc(CNC(=O)C2CCN(C(=O)[C@@H](CC(C)C)NC(=O)OC(C)(C)C)CC2)cc1
inactive: [1] 1.1% | [2] -0.8% | [3] -3.7%

— PubChem BioAssay
